According to PubChem BioAssay AID1626 (SRMLSC, 2009):
About 2,000 (0.91%) of roughly 220,000 compounds were called active. Roughly 2% stayed inconclusive and do not appear here. Only a sample is shown. Entries with a potency or affinity are not part of this list. Unmarked numbers belong to inactive results. Cut-off read from the data, not from the text of the source: inconclusive = inhibition above about 80% without an active follow-up result; inactive = below that; test concentration not stated here.

Assay: M. tuberculosis H37Rv growth inhibitors, H37Rv strain (AID 1626);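 note: bacteria incubated seven days before Alamar blue readout; 0% = bacteria only wells and 100% = bacteria with antibiotic wells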
Settings: stronger effect = higher value, concentration not given here
For O=C(CCc1c[nH]c2ccccc12)Nc1ccc(S(=O)(=O)Nc2ncccn2)cc1, the inhibition was -2.28%. Work on CC1CC1C(=O)OCC(=O)Nc1cccc([N+](=O)[O-])c1 (configuration not stated) yielded an inhibition of -1.97%. Work on CN1CCN(Cc2ccc(Sc3ccc(Cl)cc3)c([N+](=O)[O-])c2)CC1 yielded an inhibition of 18.9%. With Cc1ccc(Sc2ccc(CN3CCCC3)cc2[N+](=O)[O-])cc1 the inhibition was 9.11%. With O=C(CN1CCOCC1)NNC(=S)Nc1ccc(Cl)cc1 the inhibition was 4.8%. Work on Cc1ccc(SCC(=O)NC2CCS(=O)(=O)C2)cc1 (configuration not stated) yielded an inhibition of 4.3%. CCc1nc(N2CCN(Cc3ccc4c(c3)OCO4)CC2)c2oc3ccccc3c2n1 gave an inhibition of 5.87%. Compound c1ccc2c(c1)oc1c(NCc3ccc4c(c3)OCO4)ncnc12 has an inhibition of 57.7%. Work on CCc1nc(Nc2ccc3c(c2)OCCO3)c2oc3ccccc3c2n1 yielded an inhibition of 1.04%. With Cc1nc(Nc2ccc3c(c2)OCO3)c2oc3ccccc3c2n1 the inhibition was -15.2%. Work on CC1Cc2ccccc2N1C(=O)c1cnc2ccccn2c1=O (configuration not stated) yielded an inhibition of -5.12%. Work on COc1ccc2cc(C(=O)N3CCCCCC3)sc(=O)c2c1OC yielded an inhibition of -2.1%. With CCCCCC(=O)N1CC2(CC(c3cccc(NC(=O)CC(c4ccccc4)c4ccccc4)c3)=NO2)C[C@@H]1C(N)=O (some centres not stated) the inhibition was 11.1%. Cc1nc(CNS(=O)(=O)c2cccs2)cs1 gave an inhibition of 5.2%. c1ccc2c(c1)ccc1ncccc12 gave an inhibition of -7.23%. Nc1ccc(/C=C/c2ccc3ncccc3c2)cc1 gave an inhibition of 17.8%. In the case of COc1cccc(-c2ccc(C#N)c(=O)[nH]2)c1, the inhibition is reported as -3.44%. For O=C(Nc1cccc(O)c1)c1cccc(S(=O)(=O)N2CCCC2)c1, the inhibition was -5.4%. In the case of C/C(=C\C(=O)c1cccnc1)Nc1ccc(O)cc1, the inhibition is reported as -6.05%. CC(=O)Nc1ccccc1O showed an inhibition of -3.72%. Compound O=C(Nc1ccccc1O)c1ccccc1O has an inhibition of 0.57%. In the case of C/C(=C\C(=O)c1ccccc1)Nc1ccc(O)cc1, the inhibition is reported as -1.7%. With COc1ccc(NC(=S)NC(C)c2ccncc2)cc1OC (configuration not stated) the inhibition was 0.92%. For O=C(O/N=C(\c1ccccc1)c1ccccn1)c1cccc2ccccc12, the inhibition was 4.72%. Compound CCN(CC(=O)NCc1cccs1)c1ccc(S(=O)(=O)N2CCN(C)CC2)cn1 has an inhibition of -7.08%. Compound COc1ccc(-c2csc(/C(C#N)=C\c3ccc(OC)c([N+](=O)[O-])c3)n2)cc1 has an inhibition of 5.82%. In the case of COc1ccc(-c2csc(/C(C#N)=C\c3ccc(O)c([N+](=O)[O-])c3)n2)cc1OC, the inhibition is reported as 73.4%. COc1ccc(S(=O)(=O)N2CCCCC2)cc1NC(=O)c1cc(C)on1 gave an inhibition of -0.76%. Compound CNC(=S)Nn1cnc2ccccc21 has an inhibition of 0.16%. Compound COc1ccc(-n2ccnc2)cc1 has an inhibition of 1.8%. Compound c1ccc(-c2ccc(-n3ccnc3)cc2)cc1 has an inhibition of 1.87%. With COc1ccc(OC)c(N2C(=O)CC(Cc3ccc(Cl)cc3)C2=O)c1 (configuration not stated) the inhibition was -4.41%. With Cc1nc2ccccc2c(=O)n1/N=C/C=C/c1ccccc1 the inhibition was -2.49%. COc1cc2c(cc1OC)C1(NCC2)C(=O)Nc2ccccc21 (configuration not stated) gave an inhibition of 0.79%. For COc1ccc2c(c1)C1(Nc3ccccc3C(=O)N1c1ccccc1)C(=O)N2 (configuration not stated), the inhibition was -1.38%. Work on COc1ccc(C(=O)C2CCCN(Cc3ccc4nonc4c3)C2)c(OC)c1 (configuration not stated) yielded an inhibition of 4.61%. CC(C)NC(=O)NC(=O)CSc1ccccc1F showed an inhibition of 8.25%. COc1ccc(-c2cn[nH]c2N)cc1 gave an inhibition of 3.3%. Nc1[nH]ncc1-c1ccccc1 gave an inhibition of 48.5%. With O=C(NCc1cn2ccsc2n1)c1cccs1 the inhibition was 2.94%. With O=C(COC(=O)c1cc(S(=O)(=O)N2CCOCC2)ccc1O)Nc1cc(S(=O)(=O)N2CCCC2)ccc1Cl the inhibition was -7.64%. With Cc1cccnc1NC(=O)Nc1ccccc1 the inhibition was -2.38%. Compound Cc1nc(NC(=O)c2ccc(F)cc2)sc1C(=O)Nc1ccc2c(c1)CCC2 has an inhibition of 10.8%. For Cc1ccc(C(=O)Nc2ccc3c(c2)CCC3)cc1, the inhibition was 27.7%. O=C1CC2(CCCCCC2)Oc2ccc(Cl)cc21 gave an inhibition of -6.31%. Work on COc1cccc(-c2cc(C(=O)NCCN3CCOCC3)no2)c1 yielded an inhibition of 0.49%. Compound COc1ccc(NC(=S)NCCCN2CCOCC2)cc1 has an inhibition of -0.5%. In the case of CCCc1ccc(OCc2nc(-c3ccc(NC(=O)c4cccs4)cc3)no2)cc1, the inhibition is reported as 15.6%. For Cc1ccccc1OCc1nc(-c2ccc(NC(=O)c3ccco3)cc2)no1, the inhibition was 19.3%. Work on Cc1ccc(-n2c(-c3ccncc3)n[nH]c2=S)cc1 yielded an inhibition of -9.92%. Work on Cc1cc2oc(C(=O)N(Cc3cccs3)C3CCS(=O)(=O)C3)cc(=O)c2cc1Cl (configuration not stated) yielded an inhibition of 0.6%. With O=C(NCCc1ccccc1)C1CCN(Cc2ccccc2F)CC1 the inhibition was 0.69%. CCCSc1nnc(Cn2c(=O)sc3ccccc32)n1C gave an inhibition of 3.51%. Work on Cc1ccc(OCC(=O)Nc2sc3c(c2C#N)CC(C)(C)NC3(C)C)cc1 yielded an inhibition of 10.1%. Compound CCOC(=O)c1c(NC(=O)C2COc3ccccc3O2)sc(C(C)=O)c1C (configuration not stated) has an inhibition of -3.37%. CCOC(=O)c1c(NC(=O)C2COc3ccccc3O2)sc(C)c1C (configuration not stated) showed an inhibition of -3.73%. Work on CC1(C)Cc2c(sc(NC(=O)COc3ccccc3)c2C#N)C(C)(C)N1 yielded an inhibition of -3.34%. Work on CCOC(=O)c1cc2occc2n1CCCN1C(=O)c2ccccc2C1=O yielded an inhibition of -1.25%. CCc1cc2ccc(OC)cc2nc1SCC(=O)NNC(C)=O gave an inhibition of 2.9%. CC(=O)N(NC(N)=O)C(C)CC(=O)C1C(C)C=CCC1(C)C (configuration not stated) showed an inhibition of -4.41%. CC(c1nnnn1C(C)(C)C)N(Cc1cccnc1)Cc1ccccc1Cl (configuration not stated) gave an inhibition of 11.3%. In the case of O=C(Cc1cc(=O)[nH][nH]1)N/N=C/c1ccccc1Cl, the inhibition is reported as 0.78%. For O=C(COc1ccccc1[N+](=O)[O-])N/N=C/c1ccc(O)c([N+](=O)[O-])c1, the inhibition was -1.06%. O=[N+]([O-])c1ccc(/C=N/N/C(=N/c2ccccn2)c2ccccn2)cc1 showed an inhibition of 6.35%. C=CCNC(=S)NNC(=O)c1ccc(=O)n(Cc2ccc(Cl)cc2Cl)c1 gave an inhibition of 2.51%. For COC(=O)/C(=C1/Oc2ccc(C)cc2S1)C(F)(F)F, the inhibition was 1.01%. Work on COC(=O)/C(=C1/Oc2ccc(C(C)(C)C)cc2S1)C(F)(F)F yielded an inhibition of -3.79%. In the case of CCCCCn1c(=O)[nH]c2cc(C(=O)NCCN(CC)CC)ccc2c1=O, the inhibition is reported as 2.41%. With Cc1cc2cc(C)c(SCC(=O)NCc3ccco3)nc2cc1C the inhibition was 2.4%. In the case of COC(=O)CCCC[C@H]1SC[C@H]2NC(=O)N[C@]21O, the inhibition is reported as -9.41%. For COc1ccc(Cl)cc1C(=O)Nc1ccc(NC(=O)C(C)C)cc1, the inhibition was 6.21%. In the case of Cc1ccc(S(=O)(=O)n2c([N+](=O)[O-])cnc2C)c(C)c1C, the inhibition is reported as 2.51%. For Cc1nn(-c2ccccc2)c2sc(C(=O)O)cc12, the inhibition was -2.71%. CC(=O)c1sc(NC(=O)c2cc3c(C)nn(-c4ccccc4)c3s2)nc1C gave an inhibition of -3.28%. For Cc1ccc(Nc2nc(COC(=O)COc3ccc(C=O)cc3)cs2)cc1, the inhibition was -1.49%. For C/C=C/c1ccc(OCC(=O)OCC)c(OC)c1, the inhibition was 78.2%. With Cc1occc1-c1n[nH]c(=S)n1C the inhibition was -11.2%. With NC(=O)C1CCN(C(=O)C2c3ccccc3C(=O)N3CCc4ccccc4C23)CC1 (configuration not stated) the inhibition was 1.51%. Cn1nc(-c2ccc(Cl)cc2)c2cc(C(=O)N3CCN(c4ccccc4)CC3)sc21 showed an inhibition of 7.8%. Compound O=C(Nc1ccc(C(F)(F)F)cc1)c1cnc(N2CCN(c3ccccn3)CC2)c2ccccc12 has an inhibition of 65.3%. For O=C(c1cnc(N2CCN(c3ncccn3)CC2)c2ccccc12)N1CCN(c2ccccn2)CC1, the inhibition was 1.07%. With CC(C)NC(=O)c1cnc(N2CCN(c3ccccn3)CC2)c2ccccc12 the inhibition was 6.14%. For COc1cccc(-c2nn(C)c3sc(C(=O)N4CCN(c5ccccn5)CC4)cc23)c1, the inhibition was 60%. For COc1ccccc1N1CCN(c2ncc(C(=O)N3CCN(c4cccc(Cl)c4)CC3)c3ccccc23)CC1, the inhibition was 95%. O=C(NN1C(=O)C2C3C=CC(O3)C2C1=O)c1cccc(Br)c1 (configuration not stated) showed an inhibition of 5.77%. Cc1c(C(=O)NCC2CCCO2)cccc1[N+](=O)[O-] (configuration not stated) showed an inhibition of 2.82%. For O=C(NCc1cccc(C(F)(F)F)c1)C1CCN(c2ncccn2)CC1, the inhibition was -1.47%. Compound O=C(O)CCc1nc2ccccc2n(CCc2ccccc2)c1=O has an inhibition of -8.81%. O=C(C1CC(c2ccc(F)cc2)=NO1)N1CCc2ccccc2C1 (configuration not stated) showed an inhibition of -0.85%. Compound O=C(c1cccc(F)c1)N1CCN(C(=O)c2nn3cccnc3c2Cl)CC1 has an inhibition of 0.18%. In the case of O=C(c1ccc(F)cc1)C1CCN(C(=O)c2ccncc2)CC1, the inhibition is reported as -7.5%. Work on O=C(/C=N/O)Nc1ccc2sc3ccccc3c2c1 yielded an inhibition of 50.4%. With N#Cc1c2n(c3c(=O)n(CC(=O)c4ccc(Br)cc4)cnc13)CCCC2 the inhibition was 1.64%. Compound CC(C)CCN1CCN(Cc2nc(-c3ccccc3)cs2)CC1CCO (configuration not stated) has an inhibition of 4.13%. Cn1cnc([N+](=O)[O-])c1Sc1ncnc2nc[nH]c12 showed an inhibition of 7.31%. With O=C(CSc1ncnc2nc[nH]c12)c1ccc([N+](=O)[O-])cc1 the inhibition was -0.96%. Compound COc1cc(/C=N/NC(=O)c2cncc(Br)c2)ccc1OC(=O)c1ccc2c(c1)OCO2 has an inhibition of -4.21%.
